The record followed here is publication PMC7862700, “An all-to-all approach to the identification of sequence-specific readers for epigenetic DNA modifications on cytosine”.

Holding throughout (test): DAPPL (digital affinity profiling via proximity ligation, sequencing); 10 mM Tris-HCl pH 7.5, 50 mM NaCl, 1 mM DTT, 4% glycerol, room temperature, 30 min; GST-TFs on glutathione beads, 16-mer random dsDNA library, 0.1% formaldehyde crosslink after washing; high values mean tight binding
The target in one test is T1, FLI1 (Homo sapiens, UniProt Q01543 1-452).
T1 sequence: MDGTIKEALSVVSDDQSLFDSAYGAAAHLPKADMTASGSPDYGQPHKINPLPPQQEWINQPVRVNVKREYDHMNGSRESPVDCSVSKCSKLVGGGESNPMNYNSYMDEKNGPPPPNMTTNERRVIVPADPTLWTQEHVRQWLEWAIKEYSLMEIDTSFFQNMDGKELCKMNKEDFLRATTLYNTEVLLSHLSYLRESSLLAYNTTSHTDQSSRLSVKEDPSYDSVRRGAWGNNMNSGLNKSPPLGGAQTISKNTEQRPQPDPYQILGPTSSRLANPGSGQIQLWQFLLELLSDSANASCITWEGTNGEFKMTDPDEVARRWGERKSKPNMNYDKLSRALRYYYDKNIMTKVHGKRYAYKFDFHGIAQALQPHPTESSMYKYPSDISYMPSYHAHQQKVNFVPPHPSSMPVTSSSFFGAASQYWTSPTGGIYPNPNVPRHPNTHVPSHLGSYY
The conditions noted are these: protein: recombinant; tags: N-terminal GST; dsDNA, one strand shown. Summed up:
(§1)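 Sequencing on an Illumina NextSeq500 followed washing, crosslinking with 0.1% formaldehyde, proximity ligation (BsaI/T4 ligase, 1 h, 37 °C) and PCR amplification of pools that had been incubated for 30 min at room temperature with 200 nmole of a random double-stranded 16-mer DNA library in Tris/NaCl/DTT/glycerol buffer. Each pool held DNA-barcoded human transcription factors, expressed in yeast as GST fusions and captured on glutathione beads, plus a tag-only sample. Binding signal is a hexamer's read frequency for a factor divided by its frequency in the tag-only sample.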

For another test, the target named is T2, ELK1 (Homo sapiens, UniProt P19419 1-428).
T2 sequence: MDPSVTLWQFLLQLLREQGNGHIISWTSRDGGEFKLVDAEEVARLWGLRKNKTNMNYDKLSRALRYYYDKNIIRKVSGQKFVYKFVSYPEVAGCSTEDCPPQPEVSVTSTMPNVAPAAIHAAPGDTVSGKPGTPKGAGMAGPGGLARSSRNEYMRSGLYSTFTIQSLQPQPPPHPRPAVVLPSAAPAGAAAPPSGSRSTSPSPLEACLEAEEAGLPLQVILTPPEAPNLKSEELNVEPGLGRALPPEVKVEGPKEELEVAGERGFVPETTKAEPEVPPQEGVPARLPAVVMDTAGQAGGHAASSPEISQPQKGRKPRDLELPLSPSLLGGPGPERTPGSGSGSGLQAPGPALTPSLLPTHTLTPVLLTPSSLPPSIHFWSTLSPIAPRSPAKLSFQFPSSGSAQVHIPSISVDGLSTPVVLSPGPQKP
The conditions noted are these: protein: recombinant; tags: N-terminal GST; dsDNA, one strand shown. In outline: as §1

A further test concerns the target T3, GABPA (Homo sapiens, UniProt Q06546 1-454).
T3 sequence: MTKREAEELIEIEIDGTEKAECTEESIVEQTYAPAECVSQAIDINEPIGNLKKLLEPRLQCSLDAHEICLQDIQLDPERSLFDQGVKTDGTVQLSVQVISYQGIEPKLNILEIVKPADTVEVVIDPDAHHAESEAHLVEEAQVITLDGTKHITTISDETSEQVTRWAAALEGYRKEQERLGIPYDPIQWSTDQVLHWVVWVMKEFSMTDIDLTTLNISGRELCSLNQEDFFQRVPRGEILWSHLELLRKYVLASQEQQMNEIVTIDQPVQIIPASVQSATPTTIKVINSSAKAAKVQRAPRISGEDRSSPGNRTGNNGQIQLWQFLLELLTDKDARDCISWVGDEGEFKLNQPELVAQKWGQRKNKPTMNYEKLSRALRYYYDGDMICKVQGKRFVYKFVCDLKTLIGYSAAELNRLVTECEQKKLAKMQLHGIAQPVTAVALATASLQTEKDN
The conditions noted are these: protein: recombinant; tags: N-terminal GST; dsDNA, one strand shown. Summed up: as §1

The next test deals with T4, ERG (Homo sapiens, UniProt P11308 1-479).
T4 sequence: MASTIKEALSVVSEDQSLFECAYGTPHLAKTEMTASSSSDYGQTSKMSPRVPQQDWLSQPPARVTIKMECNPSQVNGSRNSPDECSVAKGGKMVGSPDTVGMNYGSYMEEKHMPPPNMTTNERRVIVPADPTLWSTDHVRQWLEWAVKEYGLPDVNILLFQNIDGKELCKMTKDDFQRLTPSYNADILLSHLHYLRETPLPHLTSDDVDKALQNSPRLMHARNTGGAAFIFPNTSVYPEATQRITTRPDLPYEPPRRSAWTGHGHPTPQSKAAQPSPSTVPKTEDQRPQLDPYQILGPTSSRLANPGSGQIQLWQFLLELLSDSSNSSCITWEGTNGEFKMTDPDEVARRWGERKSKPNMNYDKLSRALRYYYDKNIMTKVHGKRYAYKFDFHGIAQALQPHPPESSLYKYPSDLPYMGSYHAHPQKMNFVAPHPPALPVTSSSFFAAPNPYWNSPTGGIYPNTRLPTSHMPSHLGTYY
The conditions noted are these: protein: recombinant; tags: N-terminal GST; dsDNA, one strand shown. Summed up:
as §1

Another test addresses ELF1 (Homo sapiens, UniProt P32519 1-619). The conditions noted are these: protein: recombinant; tags: N-terminal GST; dsDNA, one strand shown. Summed up: as §1
Another test has as its target T5, EHF (Homo sapiens, UniProt Q9NZC4 1-300).
T5 sequence: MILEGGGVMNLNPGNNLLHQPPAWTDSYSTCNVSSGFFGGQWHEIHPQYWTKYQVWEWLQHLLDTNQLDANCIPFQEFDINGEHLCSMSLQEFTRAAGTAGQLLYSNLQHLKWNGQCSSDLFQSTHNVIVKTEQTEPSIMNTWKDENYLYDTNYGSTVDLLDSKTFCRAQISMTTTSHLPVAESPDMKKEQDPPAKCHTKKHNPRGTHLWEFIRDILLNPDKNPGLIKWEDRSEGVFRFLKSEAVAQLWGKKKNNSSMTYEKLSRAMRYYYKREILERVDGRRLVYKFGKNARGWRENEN
The conditions noted are these: protein: recombinant; tags: N-terminal GST; dsDNA, one strand shown. Summed up:
as §1

In a further test the target is SPI1 (Homo sapiens, UniProt P17947 1-270). The conditions noted are these: protein: recombinant; tags: N-terminal GST; dsDNA, one strand shown. In outline:
as §1

The next test has as its target SPIB (Homo sapiens, UniProt Q01892 1-262). The conditions noted are these: protein: recombinant; tags: N-terminal GST; dsDNA, one strand shown. Summed up: as §1
A further test has as its target T6, ELK3 (Homo sapiens, UniProt P41970 1-407).
T6 sequence: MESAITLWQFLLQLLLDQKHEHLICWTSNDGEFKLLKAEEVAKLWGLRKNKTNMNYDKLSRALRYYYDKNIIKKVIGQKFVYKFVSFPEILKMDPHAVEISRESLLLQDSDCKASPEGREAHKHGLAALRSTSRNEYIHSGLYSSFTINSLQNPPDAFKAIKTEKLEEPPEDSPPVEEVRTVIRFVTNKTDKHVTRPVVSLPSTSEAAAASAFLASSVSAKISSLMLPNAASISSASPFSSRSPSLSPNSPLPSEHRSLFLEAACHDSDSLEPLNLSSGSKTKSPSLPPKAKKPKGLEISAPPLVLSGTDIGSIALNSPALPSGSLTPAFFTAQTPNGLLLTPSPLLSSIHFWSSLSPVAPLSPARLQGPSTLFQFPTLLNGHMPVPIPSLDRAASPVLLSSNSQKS
The conditions noted are these: protein: recombinant; tags: N-terminal GST; dsDNA, one strand shown. Summed up:
as §1

The next test deals with T7, FEV (Homo sapiens, UniProt Q99581 1-238).
T7 sequence: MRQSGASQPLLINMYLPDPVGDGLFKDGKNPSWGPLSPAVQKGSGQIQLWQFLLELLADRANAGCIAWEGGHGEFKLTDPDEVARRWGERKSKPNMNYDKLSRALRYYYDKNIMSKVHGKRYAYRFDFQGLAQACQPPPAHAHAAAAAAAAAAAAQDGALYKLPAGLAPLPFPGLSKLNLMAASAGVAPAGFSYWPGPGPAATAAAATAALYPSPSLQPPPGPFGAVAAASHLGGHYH
The conditions noted are these: protein: recombinant; tags: N-terminal GST; dsDNA, one strand shown. Summed up: as §1

In another test the target is ETV5 (Homo sapiens, UniProt P41161 1-510). The conditions noted are these: protein: recombinant; tags: N-terminal GST; dsDNA, one strand shown. Summed up: as §1
Chain of ETV5 (P41161 whole entry): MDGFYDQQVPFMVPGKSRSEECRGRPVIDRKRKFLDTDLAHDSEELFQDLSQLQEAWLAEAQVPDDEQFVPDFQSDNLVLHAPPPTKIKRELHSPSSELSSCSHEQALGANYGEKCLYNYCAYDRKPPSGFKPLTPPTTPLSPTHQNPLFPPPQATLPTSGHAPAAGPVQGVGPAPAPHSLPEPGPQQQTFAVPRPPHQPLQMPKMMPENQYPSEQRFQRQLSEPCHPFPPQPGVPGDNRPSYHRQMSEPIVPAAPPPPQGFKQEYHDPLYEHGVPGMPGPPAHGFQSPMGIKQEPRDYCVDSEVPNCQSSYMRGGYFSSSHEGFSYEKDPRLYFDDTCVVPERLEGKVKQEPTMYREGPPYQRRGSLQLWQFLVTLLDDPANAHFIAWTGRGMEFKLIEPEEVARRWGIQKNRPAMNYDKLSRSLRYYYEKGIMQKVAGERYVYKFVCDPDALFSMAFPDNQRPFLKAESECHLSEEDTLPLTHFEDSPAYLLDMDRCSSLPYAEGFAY
For the next test, the target named is HSF1 (Homo sapiens, UniProt Q00613 1-529). The conditions noted are these: protein: recombinant; tags: N-terminal GST; chain copies: 3; dsDNA, one strand shown. Summed up:
as §1

The next test deals with T8, SPIC (Homo sapiens, UniProt Q8N5J4 1-248).
T8 sequence: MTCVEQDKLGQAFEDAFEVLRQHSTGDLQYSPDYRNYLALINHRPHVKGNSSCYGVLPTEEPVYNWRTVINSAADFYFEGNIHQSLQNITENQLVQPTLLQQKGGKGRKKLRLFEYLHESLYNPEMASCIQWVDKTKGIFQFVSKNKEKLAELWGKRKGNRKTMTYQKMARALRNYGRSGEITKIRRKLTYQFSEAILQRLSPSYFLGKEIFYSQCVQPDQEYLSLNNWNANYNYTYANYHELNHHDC
The conditions noted are these: protein: recombinant; tags: N-terminal GST; dsDNA, one strand shown. Summed up:
as §1

A further test addresses ELF4 (Homo sapiens, UniProt Q99607 1-663). The conditions noted are these: protein: recombinant; tags: N-terminal GST; dsDNA, one strand shown. Summed up:
as §1

For a further test, the target named is T9, ELK4 (Homo sapiens, UniProt P28324-2 1-405).
T9 sequence: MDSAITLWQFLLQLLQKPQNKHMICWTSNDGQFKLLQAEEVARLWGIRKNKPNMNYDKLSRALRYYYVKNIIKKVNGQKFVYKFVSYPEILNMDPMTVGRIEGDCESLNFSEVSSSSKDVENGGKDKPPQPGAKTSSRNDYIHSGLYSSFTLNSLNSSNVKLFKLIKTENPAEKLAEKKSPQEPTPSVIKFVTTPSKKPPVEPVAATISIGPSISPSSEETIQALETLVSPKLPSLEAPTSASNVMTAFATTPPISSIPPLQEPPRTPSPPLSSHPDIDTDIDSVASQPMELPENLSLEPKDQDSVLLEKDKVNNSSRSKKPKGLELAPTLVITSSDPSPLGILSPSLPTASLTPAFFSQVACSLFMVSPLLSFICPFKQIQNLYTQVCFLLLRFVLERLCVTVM
The conditions noted are these: protein: recombinant; tags: N-terminal GST; dsDNA, one strand shown. Summed up:
as §1

Another test addresses T10, ETV2 (Homo sapiens, UniProt O00321 1-342).
T10 sequence: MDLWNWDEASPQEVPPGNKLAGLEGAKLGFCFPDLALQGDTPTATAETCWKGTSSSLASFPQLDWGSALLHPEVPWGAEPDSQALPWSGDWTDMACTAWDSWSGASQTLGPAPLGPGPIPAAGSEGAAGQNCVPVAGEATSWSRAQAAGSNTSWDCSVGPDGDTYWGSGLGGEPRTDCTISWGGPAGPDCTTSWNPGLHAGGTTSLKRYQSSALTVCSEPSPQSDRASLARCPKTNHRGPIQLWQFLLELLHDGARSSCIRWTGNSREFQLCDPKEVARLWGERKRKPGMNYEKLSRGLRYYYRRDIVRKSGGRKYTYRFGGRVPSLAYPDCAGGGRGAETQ
The conditions noted are these: protein: recombinant; tags: N-terminal GST; dsDNA, one strand shown. Summed up: as §1

The target of another test is T11, ELF3 (Homo sapiens, UniProt P78545 1-371).
T11 sequence: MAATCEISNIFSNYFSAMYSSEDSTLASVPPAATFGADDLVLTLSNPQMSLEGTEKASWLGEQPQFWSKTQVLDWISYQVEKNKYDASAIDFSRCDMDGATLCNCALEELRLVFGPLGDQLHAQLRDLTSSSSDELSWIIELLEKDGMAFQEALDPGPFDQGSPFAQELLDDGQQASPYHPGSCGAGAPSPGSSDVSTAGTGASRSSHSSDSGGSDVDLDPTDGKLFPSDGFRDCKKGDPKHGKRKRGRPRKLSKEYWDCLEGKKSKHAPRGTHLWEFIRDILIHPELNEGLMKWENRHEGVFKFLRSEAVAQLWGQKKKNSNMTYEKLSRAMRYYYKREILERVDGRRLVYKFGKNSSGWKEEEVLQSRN
The conditions noted are these: protein: recombinant; tags: N-terminal GST; dsDNA, one strand shown. In outline:
as §1

The next test concerns the target ETV1 (Homo sapiens, UniProt P50549 1-477). The conditions noted are these: protein: recombinant; tags: N-terminal GST; dsDNA, one strand shown. Summed up: as §1

Chain of ELF1 (P32519 whole entry): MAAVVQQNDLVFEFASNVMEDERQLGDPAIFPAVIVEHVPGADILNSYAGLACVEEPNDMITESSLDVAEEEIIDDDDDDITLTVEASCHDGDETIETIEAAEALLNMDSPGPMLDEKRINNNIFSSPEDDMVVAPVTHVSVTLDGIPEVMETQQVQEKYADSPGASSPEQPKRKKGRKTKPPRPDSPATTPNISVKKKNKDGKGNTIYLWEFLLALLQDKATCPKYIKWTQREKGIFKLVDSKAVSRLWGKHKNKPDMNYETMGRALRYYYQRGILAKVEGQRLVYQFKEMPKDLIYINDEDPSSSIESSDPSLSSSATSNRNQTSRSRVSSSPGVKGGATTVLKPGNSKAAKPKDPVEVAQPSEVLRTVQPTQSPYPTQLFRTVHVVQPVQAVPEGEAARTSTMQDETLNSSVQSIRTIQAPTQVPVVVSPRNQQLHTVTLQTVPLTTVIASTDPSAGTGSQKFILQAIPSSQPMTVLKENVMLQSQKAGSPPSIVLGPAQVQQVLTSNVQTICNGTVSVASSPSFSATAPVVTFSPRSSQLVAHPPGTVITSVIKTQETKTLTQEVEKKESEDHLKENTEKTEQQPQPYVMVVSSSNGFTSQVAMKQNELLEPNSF
Chain of ETV1 (P50549 whole entry): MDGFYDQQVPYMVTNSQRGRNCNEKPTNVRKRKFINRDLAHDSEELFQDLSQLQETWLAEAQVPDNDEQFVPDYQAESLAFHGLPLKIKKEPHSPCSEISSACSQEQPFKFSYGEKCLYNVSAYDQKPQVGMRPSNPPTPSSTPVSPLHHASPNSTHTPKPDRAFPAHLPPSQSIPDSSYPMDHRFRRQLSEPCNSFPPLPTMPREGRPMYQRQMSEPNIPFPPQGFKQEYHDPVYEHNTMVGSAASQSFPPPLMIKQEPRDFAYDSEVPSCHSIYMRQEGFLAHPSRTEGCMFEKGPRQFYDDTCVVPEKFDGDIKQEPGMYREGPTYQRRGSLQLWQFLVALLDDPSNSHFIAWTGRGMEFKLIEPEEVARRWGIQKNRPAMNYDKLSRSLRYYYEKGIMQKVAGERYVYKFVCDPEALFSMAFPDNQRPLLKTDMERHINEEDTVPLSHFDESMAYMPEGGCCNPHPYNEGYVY
Chain of HSF1 (Q00613 whole entry): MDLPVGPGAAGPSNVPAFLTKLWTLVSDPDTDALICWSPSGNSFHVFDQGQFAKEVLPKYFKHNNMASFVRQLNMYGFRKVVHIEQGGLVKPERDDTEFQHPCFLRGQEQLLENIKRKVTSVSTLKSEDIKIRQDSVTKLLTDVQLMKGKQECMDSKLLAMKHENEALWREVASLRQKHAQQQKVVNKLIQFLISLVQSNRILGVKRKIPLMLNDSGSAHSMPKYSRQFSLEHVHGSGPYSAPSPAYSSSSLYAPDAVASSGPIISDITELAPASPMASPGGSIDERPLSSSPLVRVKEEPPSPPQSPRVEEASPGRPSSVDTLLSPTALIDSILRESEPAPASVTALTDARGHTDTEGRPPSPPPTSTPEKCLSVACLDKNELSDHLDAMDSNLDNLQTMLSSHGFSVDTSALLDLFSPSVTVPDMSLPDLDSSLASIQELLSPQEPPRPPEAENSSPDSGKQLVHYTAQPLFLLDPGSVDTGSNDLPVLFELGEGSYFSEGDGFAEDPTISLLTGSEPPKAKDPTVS
Chain of ELF4 (Q99607 whole entry): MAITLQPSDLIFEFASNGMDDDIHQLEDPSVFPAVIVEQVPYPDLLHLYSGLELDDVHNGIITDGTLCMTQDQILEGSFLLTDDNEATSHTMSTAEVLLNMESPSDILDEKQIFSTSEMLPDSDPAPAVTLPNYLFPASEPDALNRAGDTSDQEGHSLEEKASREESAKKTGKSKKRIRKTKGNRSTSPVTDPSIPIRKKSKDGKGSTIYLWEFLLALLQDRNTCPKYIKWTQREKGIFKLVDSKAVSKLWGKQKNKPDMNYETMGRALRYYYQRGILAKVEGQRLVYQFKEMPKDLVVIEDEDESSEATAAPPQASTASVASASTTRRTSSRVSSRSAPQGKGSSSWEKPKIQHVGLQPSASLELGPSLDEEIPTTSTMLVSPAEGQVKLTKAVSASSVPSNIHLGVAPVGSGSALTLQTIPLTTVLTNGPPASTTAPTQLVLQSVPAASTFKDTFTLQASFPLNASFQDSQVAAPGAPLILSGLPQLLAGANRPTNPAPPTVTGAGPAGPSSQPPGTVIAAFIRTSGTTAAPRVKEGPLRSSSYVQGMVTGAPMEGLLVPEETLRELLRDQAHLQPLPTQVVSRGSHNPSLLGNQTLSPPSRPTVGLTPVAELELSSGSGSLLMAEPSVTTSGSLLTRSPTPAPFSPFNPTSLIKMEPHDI
Chain of SPIB (Q01892 whole entry): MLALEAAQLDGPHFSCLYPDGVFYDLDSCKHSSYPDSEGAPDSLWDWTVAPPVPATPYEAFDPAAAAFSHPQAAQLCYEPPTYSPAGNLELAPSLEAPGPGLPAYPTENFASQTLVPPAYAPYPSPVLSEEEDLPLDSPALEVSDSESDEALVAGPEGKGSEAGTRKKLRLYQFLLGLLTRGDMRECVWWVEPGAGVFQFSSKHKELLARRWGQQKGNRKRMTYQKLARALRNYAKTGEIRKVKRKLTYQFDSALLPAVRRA

Take GACCTC: the binding signal with FLI1 is 1.22 fold enrichment (6-mer frequency, TF over GST control); in the test with ELK1, 1.35 fold enrichment (6-mer frequency, TF over GST control); with GABPA, 1.35 fold enrichment (6-mer frequency, TF over GST control); with ERG it was 1.38 fold enrichment (6-mer frequency, TF over GST control); with ELF1, 1.39 fold enrichment (6-mer frequency, TF over GST control); with EHF, 1.31 fold enrichment (6-mer frequency, TF over GST control). Further, the binding signal in the test with SPI1 is 1.36 fold enrichment (6-mer frequency, TF over GST control); with SPIB, 1.42 fold enrichment (6-mer frequency, TF over GST control); with ELK3, 1.33 fold enrichment (6-mer frequency, TF over GST control); with FEV, 1.41 fold enrichment (6-mer frequency, TF over GST control); in the test with ETV5 it was 1.42 fold enrichment (6-mer frequency, TF over GST control); in the test with HSF1 it was 1.17 fold enrichment (6-mer frequency, TF over GST control). The binding signal with SPIC is 1.18 fold enrichment (6-mer frequency, TF over GST control); with ELF4, 1.4 fold enrichment (6-mer frequency, TF over GST control); with ELK4, 1.38 fold enrichment (6-mer frequency, TF over GST control); with ETV2 it was 1.51 fold enrichment (6-mer frequency, TF over GST control); with ELF3, 1.45 fold enrichment (6-mer frequency, TF over GST control); with ETV1, 1.38 fold enrichment (6-mer frequency, TF over GST control).
